In PubChem BioAssay AID1628 (Sanford-Burnham Center for Chemical Genomics, 2009):
Screen size: about 190,000 compounds; about 930 (0.49%) were called active. Some of the results follow. Potency and affinity values are given separately. Unmarked numbers belong to inactive results.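 The calls were made as follows: active = z-score of insulin promoter reporter brightness in nuclei below -3 at 5 µM, with at least 500 cells counted; inconclusive = wells with under 500 cells, flagged as toxic or sparse; inactive = the rest.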

test: decrease of insulin promoter-GFP reporter – imaging, high-content screening, mouse beta cells (AID 1628); details: MIN6 insulin promoter GFP reporter, at 5 µM, active compounds read low

| SMILES | z-score |
| --- | --- |
| CCCCN(CC)S(=O)(=O)c1ccc(C(=O)N(CCCN(C)C)c2nc3cc(C)cc(C)c3s2)cc1 | -3.82 (active) |
| CCCN(CCC)S(=O)(=O)c1ccc(C(=O)Nc2nnc(-c3cc(OC)cc(OC)c3)o2)cc1 | -4.56 (active) |
| O=C(O)C1CCN(C(=O)OCc2ccccc2)CC1 | -4.9 (active) |
| COc1ccccc1NC(=O)Cn1cc(C(=O)c2ccco2)c2ccccc21 | -4.69 (active) |
| CC(=O)N1CCc2cc(Br)cc(S(=O)(=O)CCC(=O)Nc3c(C)n(C)n(-c4ccccc4)c3=O)c21 | 2.32 |
| Cc1ccc(-c2cn3cccnc3n2)cc1 | 2.84 |
| COc1cc(OC)c(OC)cc1C#N | 0.13 |
| CN(C)S(=O)(=O)c1ccc(N2CCN(S(=O)(=O)c3ccc(F)cc3)CC2)c(Cl)c1 | -3.39 (active) |
| CCCS(=O)(=O)N1CCN(Cc2ccccc2C(F)(F)F)CC1 | -0.28 |
| Cc1nc2[nH]c(=O)c3c(n2n1)NC1=C(C(=O)CC(C)(C)C1)C3c1ccccc1 (configuration not stated) | -4.42 (active) |
| CCCCNC(=S)NC(=O)c1ccc(Cl)cc1Cl | 3.14 |
| CN1CC=C2C(C#N)=C(N)C(C#N)(C#N)[C@H](c3cccc(Cl)c3)C2C1 (some centres not stated) | 15.9 |
| CCOC(=O)CSC1=C(C#N)C(c2ccc(C)s2)CC(=O)N1 (configuration not stated) | -3.15 (active) |
| COc1cccc(OCCOc2cccc(/C=N/n3cnnc3)c2)c1 | -5.3 (active) |
| O=C(/C=C/c1ccc(N2CCC(c3ccccc3)=N2)cc1)c1ccccc1 | 17.2 |
| CCN1CC=C2C(C#N)=C(N)C(C#N)(C#N)C(c3cc(Cl)ccc3Cl)C2C1 (configuration not stated) | 15.3 |
| CC(C)(C)C(=O)c1sc2nc(-c3cccs3)cc(C(F)(F)F)c2c1N | 13.8 |
| N#C/C(=C/c1ccc(N2CCOCC2)o1)C(=O)Nc1ccccc1 | 4.15 |
| COc1ccccc1/C=N/n1c(N)c(S(=O)(=O)c2cccs2)c2nc3ccccc3nc21 | -3.63 (active) |
| CCOc1ccc2[nH]c(=O)c(CN(CCc3ccccc3)C(=O)N3CCOCC3)cc2c1 | 5.49 |
| CNC(=S)Nc1ccc([N+](=O)[O-])cc1 | 4.22 |
| CCOc1ccc(NC(=O)C2CCC(C)(C(=O)O)C2(C)C)cc1 (configuration not stated) | 3.64 |
| CCCCSc1nnc(CCCCCNC(=O)OC(C)(C)C)o1 | -4.83 (active) |

| SMILES | z-score |
| --- | --- |
| Clc1cccc(-c2cc3nc4c(c(N5CCNCC5)n3n2)CCCC4)c1 | -0.83 |
| CN1C=CC2=C(C#N)C(N)C(C#N)(C#N)C(c3ccccc3)C2C1 (configuration not stated) | 10.1 |
| COc1cc2c3nnc(-c4ccccc4)c-3cn(Cc3ccccc3F)c2cc1OC | 12.9 |
| Cc1sc(-n2c(C)cc(/C=N/n3cnnc3)c2C)c(C#N)c1C | -4.46 (active) |
| Cc1c(C(=O)N2CCOCC2)[nH]c2c1C(=O)CC(c1ccccc1Cl)C2 (configuration not stated) | -3.07 (active) |
| Cc1nc(NC(=O)COC(=O)CCS(=O)(=O)c2ccccc2Cl)c(Cl)cc1Cl | 4.24 |
| C/C(=N/O)c1ccccn1 | 0.09 |
| COc1ccc(OC)c(C2C3CN(C(C)C)CC=C3C(C#N)=C(N)C2(C#N)C#N)c1 (configuration not stated) | 17.1 |
| Cc1ccc(N2C(=O)c3cccc4c(N5CCN(C)CC5)ccc(c34)C2=O)c2cccnc12 | 5.89 |
| CCN(CC)C(=O)C1CCN(Cc2cccc(OCc3ccccc3)c2)CC1 | -4.22 (active) |
| O=c1c2nnn(Cc3ccccc3)c2ncn1C/C=C/c1ccccc1 | -5.83 (active) |
| CC(OC(=O)c1ccc(S(=O)(=O)NCc2ccco2)cc1)C(=O)Nc1ncc(Cl)cc1Cl (configuration not stated) | -5.26 (active) |
| COc1cccc(-n2nc(C#N)c(Cl)cc2=O)c1 | -3.8 (active) |
| O=C(CN1CCN(Cc2ccc(Cl)cc2)C1=O)NCCCN1CCN(c2ccc(F)cc2)CC1 | -4.01 (active) |
| COc1ccccc1NC(=O)/C=C1\SCC(=O)N1C | 4.67 |
| CCN(CC)c1ccc2cc(-c3nc4ccccc4[nH]3)c(=O)oc2c1 | 17.2 |
| COc1ccc(N(CCN2C(=O)c3ccccc3C2=O)C(=O)c2cccc([N+](=O)[O-])c2)cc1 | 3.09 |
| Cc1oc(C)c2c(=O)ccc3c(c12)OC(N)=C(C#N)C3c1ccccc1Cl (configuration not stated) | 6.29 |
| COc1ccc(C2CC(C(F)(F)F)n3nc(C(=O)NCc4cn(C)nc4C)c(Cl)c3N2)cc1 (configuration not stated) | -9.71 (active) |
| CN1/C(=C\C=C(/C#N)C(=O)Nc2ccccc2F)C(C)(C)c2ccccc21 | 7.42 |
| Cn1c(=O)c(NCCO)c2c3c(cccc31)C(=O)c1ccccc1-2 | 13.6 |
| CN1CCS/C1=C/C=C1/SC(=S)N(Cc2ccccc2)C1=O | 12.1 |
| C[C@@H](C(=O)Nc1ccc2ccccc2c1)[C@H]1C[C@]1(C)[C@H](NC(=O)c1cnccn1)c1ccccc1 | -4.74 (active) |

| SMILES | z-score |
| --- | --- |
| CC1CC(C)(C)Nc2ccc(N=O)cc21 (configuration not stated) | 4.12 |
| CC1(C)Cc2c(C#N)c(SCCOc3ccccc3)nc(N3CCOCC3)c2CO1 | -3.51 (active) |
| CC(C)COC(=O)c1nnsc1NC(=O)Nc1ccccc1 | -3.85 (active) |
| N=c1c2c(-c3ccccc3)c(-c3ccccc3)oc2ncn1CCCN1CCOCC1 | -3.3 (active) |
| Cc1cc(C)cc(NC(=O)/C=C/c2ccc([N+](=O)[O-])s2)c1 | 5.99 |
| O=C(C1CCC1)N1CCc2cc(S(=O)(=O)NCCN3CCN(c4ccccc4F)CC3)ccc21 | -4.42 (active) |
| CCCS(=O)(=O)N1CCC(C(=O)N2CCOCC2)CC1 | 4.02 |
| Cc1ccc(NC2=NCC(=O)N2C2CCCC2)c(C)c1 | 0.57 |
| COc1ccc(-n2c(SCC(N)=O)nnc2-c2cccnc2)cc1 | 0.75 |
| COc1ccccc1N/C=C/c1onc(C)c1[N+](=O)[O-] | 4.57 |
| CN(C)c1ccc(/C=C2\C(=N)N3C(=NC2=O)Sc2cc(S(C)(=O)=O)ccc23)cc1 | 3.93 |
| O=C(O)c1cc([N+](=O)[O-])c(NCCC2=CCCCC2)c([N+](=O)[O-])c1 | 0.74 |
| Cc1cc2nc3c(=O)n(Cc4ccccc4)c(=O)[nH]c3nc2cc1N | 12.1 |
| CCC(=O)Nc1ccc2c(c1)ncn2-c1ccccc1 | 4.96 |
| Nc1ccc(C(=O)N/N=C/c2sc(N3CCOCC3)nc2-c2ccccc2)cc1 | -4.08 (active) |
| COc1ccccc1NC(=O)C1=C(C)NC(SCC(=O)c2ccc(C)cc2)=C(C#N)C1c1ccco1 (configuration not stated) | 3.29 |
| Cc1csc(SC(C)C(=O)NCC(=O)Nc2ccc(F)c(F)c2F)n1 (configuration not stated) | 4.91 |
| CCC(CC)COC(=O)C(C#N)c1nc2ccccc2nc1N1CCN(CC)CC1 (configuration not stated) | -3.84 (active) |
| CCOC(=O)N1CCN(/C=C(\C#N)c2nc3ccccc3s2)CC1 | 3.47 |
| O=[N+]([O-])c1ccc(-c2ccc(/C=N/Nc3nc(N4CCCCC4)nc(N4CCCCC4)n3)o2)cc1 | 5.14 |
| COc1cccc(-c2nn(C)c3sc(C(=O)N4CCN(c5ccccn5)CC4)cc23)c1 | -10.4 (active) |
| COc1ccc2c(n1)Sc1nc3ccccc3nc1N2 | 9.57 |
| O=C(O)c1cc(-c2ccncc2)nc2ccc(F)cc12 | 3 |

| SMILES | z-score |
| --- | --- |
| COc1cc(C(=O)N/N=C(\c2ccccc2)c2ccccn2)cc(OC)c1OC | -3.93 (active) |
| CCOC(=O)c1nnn(-c2nonc2N)c1-c1ccc(OCC)cc1 | 3.82 |
| CCOC(=O)N1CCC(N2Cc3cccc(C(=O)N4CCN(c5cccc(C)c5C)CC4)c3C2=O)CC1 | 2.62 |
| CC(=O)Nc1nc(-c2ccc(Br)s2)cs1 | 5.02 |
| COc1ccc2nc(SCC(=O)Nc3c(C)cccc3C)[nH]c2c1 | 3.26 |
| CC1Cc2ccccc2N1S(=O)(=O)c1cccs1 (configuration not stated) | -6.66 (active) |
| COc1ccccc1NC(=S)N(Cc1ccc(C)cc1)Cc1ccccn1 | 1.92 |
| CC1CC(C)CN(C(=O)c2cccc3c2-c2ccccc2C3=O)C1 (configuration not stated) | 3.97 |
| O=C(c1ccc2c(c1)OCO2)N1CCCC1 | 8.93 |
| O=c1oc2ccccc2c(NCc2cccc(F)c2)c1[N+](=O)[O-] | 1.25 |
| CCc1c(C)nc2ncnn2c1N1CCC(C(=O)NCc2cccc(OC)c2)CC1 | -5.78 (active) |
| CC(C)Cn1cnc2c1c(=O)n(C)c(=O)n2C | -0.43 |
| CCn1c(SCC(=O)c2c[nH]c3ccccc23)nc2cc(S(=O)(=O)N3CCOCC3)ccc21 | 3.09 |
| C=CCNC(=O)C1CCN(S(=O)(=O)c2ccc(Br)cc2)CC1 | 3.14 |
| CC(C)CC(=O)c1c[nH]c(C(=O)NCCc2ccccn2)c1 | -3.63 (active) |
| CCCC1C2CN(C(C)C)CC=C2C(C#N)=C(N)C1(C#N)C#N (configuration not stated) | 16.1 |
| CCC(C)N1C(=O)/C(=C/c2c(NCCCOC(C)C)nc3c(C)cccn3c2=O)SC1=S (configuration not stated) | 13.1 |
| Cc1cc(/C=C2/C(=O)N(C)C(=S)N2C)ccc1N1CCCC1 | 15.4 |
| Cc1ccccc1SCc1noc(C(=O)NC(C)C)c1C(=O)O | 3.02 |
| CN1CCN(c2ccccc2NC(=O)c2ccc(N3CCCC3)c([N+](=O)[O-])c2)CC1 | -3.01 (active) |
| Cc1c(C(c2ccc([N+](=O)[O-])cc2)c2c(C)n(C)n(-c3ccccc3)c2=O)c(=O)n(-c2ccccc2)n1C | 4.14 |
| COc1ccc(CNc2cc(NCCCO)c([N+](=O)[O-])c3nonc23)cc1 | 2.28 |
| Cc1cc(C)c2[nH]c(=O)c(CN(Cc3ccc4c(c3)OCO4)Cc3nnnn3C3CCCC3)cc2c1 | -3.04 (active) |
